Bioassay records as filed in PubChem.
Most compounds without a hit are left out; they make up all but 0.93% or so of the library.
697 NFkB inh – lowers PMA/ionomycin-induced NF-kB signal in 697 B cells | 697 B-cell NF-kB luciferase reporter, 16 h | AID 435022 | inhibition, % at 4 µM | hit rate 0.33% among 330,000; in the data active means inhibition above about 35%
CFTR F508del cor – correctors of CFTR F508del function in bronchial epithelial cells; CFBE cells, YFP halide quenching; stimulated with forskolin plus potentiator P3; % fluorescence drop versus neutral controls; activity (quench increase), % at 7.58 µM; hit rate 0.36% among 350,000;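 active means mean added fluorescence quench of at least 8% versus neutral control, with both replicates also reaching 8%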;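 further: cells transiently co-express mutant CFTR-F508del with the halide-sensitive YFP; corrector assay measuring rescue of mutant channel to the surface after 24 h compound exposure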
Jurkat NFkB inh – inhibitors of the PMA/ionomycin-induced NF-kB reporter in Jurkat cells | PMA/ionomycin-induced NF-kB luciferase reporter, luminescence | hit rate 0.53% among 330,000 | inhibition, % at 4 µM; in the data active means inhibition above about 50%
HIF act – HIF pathway transcriptional activation; U2OS HRE-luciferase reporter, luminescence; normalized: DMSO 0%, desferrioxamine 100%; hit rate 0.32% among 300,000; AID 1910; activation, % at 7.5 µM (by protocol);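 active means mean activation of at least 10% of the iron chelator positive control signal, with at least half of replicates also reaching 10%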
Numbers without * were called inactive; . = no result given.

SMILES	697 NFkB inh	CFTR F508del cor	Jurkat NFkB inh	HIF act
CC1C2CCC(C2)C1OC(=O)c1ccccc1C(=O)O (stereo not drawn)	.	9.4*	.	.
O=C(Nc1ccc(-c2nc3cccnc3s2)cc1)c1ccc(Cl)nc1	-144	-1	-88	1
O=C(C=Cc1ccccc1)c1c[nH]c2ccccc2c1=O	.	-10	.	.
Cc1ccc(C(=O)/C=C/Nc2cccc(O)c2)cc1	-109	.	-70	1
O=C(C[C@@H]1CC[C@H]2[C@@H](COC[C@@H](O)CN2S(=O)(=O)c2ccc(Cl)cc2)O1)NCCN1CCCC1	.	-2	.	.
COc1ccc2c3c(n(C)c2c1)[C@H](CO)N(S(C)(=O)=O)CC31CN(C(=O)C2CC2)C1	.	0	.	.
COCC(=O)N(C)C[C@H]1Oc2ncc(-c3ccccc3OC)cc2C(=O)N([C@H](C)CO)C[C@@H]1C	.	-1	.	.
COc1cccc(/C=N/NC(=O)c2nc(-c3ccccc3)cc(-c3ccccc3)n2)c1O	-14	.	-16	11*
C[C@H]1CN([C@@H](C)CO)C(=O)c2cc(-c3ccc(C(=O)N(C)C)cc3)cnc2O[C@@H]1CN(C)C(=O)CN(C)C	.	-1	.	.
CCCN1C(=O)/C(=C\C=C2\N(CC)c3ccccc3C2(C)C)SC1=S	.	16*	.	-2
O=C(N/N=C/c1cc(Br)cc(Cl)c1O)c1ccc2c(c1)OCO2	-25	12*	11	19*
C[C@@H]1CN([C@H](C)CO)C(=O)c2c(c3ccccc3n2C)-c2ccccc2CO[C@H]1CN(C)C(=O)[C@H]1CCCN1C	.	1	.	.
C[C@@H]1CN([C@H](C)CO)C(=O)c2cc(NS(=O)(=O)c3ccc(Cl)cc3)ccc2O[C@@H]1CN(C)Cc1ccc(-c2ccccc2)cc1	.	9.4*	.	.
CCN1C(=O)C(=CC=CN(C)c2ccccc2)SC1=S	.	0	.	.
C/C=C/c1cnc2c(c1)C(=O)N([C@H](C)CO)C[C@@H](C)[C@@H](CN(C)C(=O)C1CC1)O2	.	-4	.	.
CCOc1cc(/C=N/NC(=O)N/N=C/c2ccc(O)c(OCC)c2)ccc1O	-7	11*	34	6
CCS(=O)(=O)N1CC(=O)N2[C@H](CO)[C@@H](c3ccc(C#CCC(C)C)cc3)[C@@H]2C1	.	11*	.	.
COc1ccc(Cl)cc1Nc1nc(-c2sc(NC(=O)C(C)(C)C)nc2C)cs1	-25	8.7*	15	-1
C[C@@H]1CN([C@H](C)CO)C(=O)c2cc(NC(=O)Cc3ccccc3)ccc2O[C@@H](C)CCCCO[C@H]1CN(C)C(=O)NC1CCCCC1	.	4	.	.
C[C@H]1CCCCO[C@@H](CN(C)C(=O)Nc2ccc(C(F)(F)F)cc2)[C@@H](C)CN([C@@H](C)CO)C(=O)c2cc(NC(=O)Nc3ccc(F)cc3)ccc2O1	.	8.3*	.	.
C[C@H](CO)N1C[C@H](C)[C@@H](CN(C)C(=O)Nc2ccc3c(c2)OCO3)Oc2cc(C3=CCCCC3)ccc2S1(=O)=O	.	-3	.	.
COc1ccc(Nc2nc(N)c(C(=O)c3ccc(F)cc3)s2)cc1	-21	8	23	-45
O=C(C1CC1)N1CC(=O)N2[C@@H](CO)[C@@H](c3ccc(C#Cc4cccc(F)c4)cc3)[C@@H]2C1	.	7	.	.
O=C(CNC(=O)c1ccccc1Br)N/N=C/c1cc(Br)ccc1O	-7	4	20	21*
COc1ccc(-c2cn(C[C@@H](Cc3ccccc3)NC(=O)Nc3ccccc3)nn2)cc1OC	.	0	.	.
SMILES	697 NFkB inh	CFTR F508del cor	Jurkat NFkB inh	HIF act
CSc1nc(C)cc(C)c1C#N	12	.	12	103*
Cc1ccc(N(C)c2nc(N)nc(N)c2N=O)cc1	.	9.9*	.	.
O=C(c1ccc(C(F)(F)F)cc1)C1CCCN(C(=O)Cn2cncn2)C1 (stereo not drawn)	3	1	-5	0
COCCSc1ccccc1C(=O)Nc1cc([N+](=O)[O-])ccc1OC	10	18*	-5	3
CCC(=O)NC(c1ccccc1OC)c1ccc2cccnc2c1O (stereo not drawn)	-17	.	30	35*
COCC(=O)Nc1ccc2c(c1)C(=O)N(C)C[C@H](OC)[C@@H](C)CN(Cc1cccc(F)c1)[C@@H](C)CO2	.	1	.	.
COc1ccc2[nH]c(C(=O)N/N=C/c3ccc(O)cc3O)cc2c1	-39	12*	36	25*
O=C(c1ccc(-c2nnc(-c3ccccc3)o2)cc1)N1CCCCCC1	-72	.	-53	40*
C[C@@H]1CN([C@H](C)CO)C(=O)c2cc(C3=CCCC3)cnc2O[C@@H]1CN(C)Cc1ccccc1F	.	1	.	.
CN(C)C(=O)c1cccc(-c2ccc(C3[C@@H]4CN(Cc5nccs5)C[C@H]3N4)cc2)c1 (stereo partly drawn)	.	2	.	.
COC(=O)Cc1c(O)ccn(Cc2ccc(Cl)c(Cl)c2)c1=O	5	14*	5	1
Cn1c(/C=C/c2ccccc2[N+](=O)[O-])nc2ccccc2c1=O	-22	-12	-16	1
COCC(=O)Nc1ccc2c(c1)OC[C@H](C)N(Cc1ccncc1)C[C@H](C)[C@@H](OC)CN(C)C2=O	.	1	.	.
COc1ccc2c(c1)sc(N)[n+]2Cc1cc(C)cc2cccnc12	.	11*	.	-1
O=C(C[C@@H]1CC[C@@H]2[C@H](COC[C@@H](O)CN2CC2CCCC2)O1)NCc1ccc(Cl)cc1	.	2	.	.
COc1ccc(CN2CCNC(=O)C2CC(=O)NC2CCCC2)c(OC)c1 (stereo not drawn)	-1	1	4	55*
CC(C)(C)c1ccc(OCC(=O)Nc2ccc3c4c(cccc24)C(=O)NC3=O)cc1	.	20*	.	-2
COc1cnc(-c2ccccn2)nc1NC(C)C	-5	2	12	178*
CC(=O)c1ccc(N(C(=O)c2csnn2)C(C(=O)NC(C)(C)C)c2cccs2)cc1 (stereo not drawn)	-1	0	8	35*
Cc1nc([N+](=O)[O-])c(Br)n1Cc1ccccc1	-11	-5	-15	1
C[C@H](CO)N1C[C@H](C)[C@H](CN(C)Cc2ccc(Cl)c(Cl)c2)Oc2ccc(NC(=O)NC3CCCCC3)cc2C1=O	.	-2	.	.
COc1ccc(NC(=O)c2ccc(OCC3CCCO3)cc2)cc1OC (stereo not drawn)	-5	8.8*	-24	.
Cc1cccc(CSc2nc3c(cc2C#N)CCC3)c1	-26	.	-11	0
COc1ccc(NC(=O)c2ccc3c(c2)N(C)CCS3)cc1	-10	4	-111	3
CNC[C@@H]1OCCCC[C@H](C)Oc2ccc(NC(=O)c3ccccc3)cc2C(=O)N([C@H](C)CO)C[C@H]1C	.	0	.	.
COc1ccccc1CNc1ncc(-c2ccc(F)cc2)n1C	-33	3	0	3
O=C(c1cccc(C(F)(F)F)c1)C1CCCN(C(=O)Cn2cncn2)C1 (stereo not drawn)	4	1	12	11*
